Common to all, as to assay: DAPPL (digital affinity profiling via proximity ligation, sequencing); 10 mM Tris-HCl pH 7.5, 50 mM NaCl, 1 mM DTT, 4% glycerol, room temperature, 30 min; GST-TFs on glutathione beads, 16-mer random dsDNA library, 0.1% formaldehyde crosslink after washing; high values mean tight binding
For one experiment, the target named is T1, FLI1 (Homo sapiens, UniProt Q01543 1-452).
T1 sequence: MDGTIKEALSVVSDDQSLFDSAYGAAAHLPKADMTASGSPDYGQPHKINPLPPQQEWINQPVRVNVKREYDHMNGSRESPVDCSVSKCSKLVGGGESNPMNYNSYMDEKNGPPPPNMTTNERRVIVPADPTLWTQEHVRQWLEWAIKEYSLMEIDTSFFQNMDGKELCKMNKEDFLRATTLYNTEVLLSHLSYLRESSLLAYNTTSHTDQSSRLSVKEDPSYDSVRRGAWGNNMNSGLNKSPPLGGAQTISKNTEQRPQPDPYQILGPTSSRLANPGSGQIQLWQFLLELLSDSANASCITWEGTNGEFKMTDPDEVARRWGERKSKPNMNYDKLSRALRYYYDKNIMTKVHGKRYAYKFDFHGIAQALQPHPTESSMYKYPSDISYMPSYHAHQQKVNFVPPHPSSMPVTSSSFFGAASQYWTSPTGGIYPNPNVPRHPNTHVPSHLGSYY
Conditions: protein: recombinant; tags: N-terminal GST; dsDNA, one strand shown. In outline:
(§1)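 Each value of binding signal is a hexamer's read frequency for a factor divided by the same hexamer's frequency in the tag-only sample. Barcoded, bead-captured GST fusions of human transcription factors made in yeast were pooled with that sample and incubated with 200 nmole of a random double-stranded 16-mer DNA library in Tris/NaCl/DTT/glycerol buffer at room temperature for 30 min. Washing, 0.1% formaldehyde crosslinking, proximity ligation, PCR and Illumina NextSeq500 sequencing followed.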

For a further experiment, the target named is T2, ELK1 (Homo sapiens, UniProt P19419 1-428).
T2 sequence: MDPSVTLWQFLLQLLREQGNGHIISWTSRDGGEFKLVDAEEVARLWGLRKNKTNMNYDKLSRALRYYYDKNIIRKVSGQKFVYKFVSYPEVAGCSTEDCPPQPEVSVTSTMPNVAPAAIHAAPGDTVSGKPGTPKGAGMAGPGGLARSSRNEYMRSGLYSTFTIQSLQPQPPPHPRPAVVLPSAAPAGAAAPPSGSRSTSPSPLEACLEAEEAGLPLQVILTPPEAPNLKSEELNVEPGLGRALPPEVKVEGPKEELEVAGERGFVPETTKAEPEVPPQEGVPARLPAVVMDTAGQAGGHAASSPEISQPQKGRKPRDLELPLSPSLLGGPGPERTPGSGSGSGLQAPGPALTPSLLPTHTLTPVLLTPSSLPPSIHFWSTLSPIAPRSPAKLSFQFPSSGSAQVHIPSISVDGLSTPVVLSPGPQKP
The settings on record: protein: recombinant; tags: N-terminal GST; dsDNA, one strand shown. The method in brief: as §1

A further experiment addresses T3, GABPA (Homo sapiens, UniProt Q06546 1-454).
T3 sequence: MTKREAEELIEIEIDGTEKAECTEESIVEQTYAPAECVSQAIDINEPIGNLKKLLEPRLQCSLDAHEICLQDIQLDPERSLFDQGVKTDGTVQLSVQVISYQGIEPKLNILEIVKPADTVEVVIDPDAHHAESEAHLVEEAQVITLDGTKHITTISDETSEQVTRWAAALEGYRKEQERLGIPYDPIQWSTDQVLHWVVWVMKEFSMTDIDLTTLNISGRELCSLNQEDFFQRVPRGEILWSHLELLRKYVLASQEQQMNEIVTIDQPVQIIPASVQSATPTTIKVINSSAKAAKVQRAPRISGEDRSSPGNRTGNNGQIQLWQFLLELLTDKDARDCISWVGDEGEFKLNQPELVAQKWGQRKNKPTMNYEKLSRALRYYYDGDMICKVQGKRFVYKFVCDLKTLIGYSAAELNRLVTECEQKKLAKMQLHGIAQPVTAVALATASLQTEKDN
Conditions: protein: recombinant; tags: N-terminal GST; dsDNA, one strand shown. In outline:
as §1

The target of a further experiment is T4, ERG (Homo sapiens, UniProt P11308 1-479).
T4 sequence: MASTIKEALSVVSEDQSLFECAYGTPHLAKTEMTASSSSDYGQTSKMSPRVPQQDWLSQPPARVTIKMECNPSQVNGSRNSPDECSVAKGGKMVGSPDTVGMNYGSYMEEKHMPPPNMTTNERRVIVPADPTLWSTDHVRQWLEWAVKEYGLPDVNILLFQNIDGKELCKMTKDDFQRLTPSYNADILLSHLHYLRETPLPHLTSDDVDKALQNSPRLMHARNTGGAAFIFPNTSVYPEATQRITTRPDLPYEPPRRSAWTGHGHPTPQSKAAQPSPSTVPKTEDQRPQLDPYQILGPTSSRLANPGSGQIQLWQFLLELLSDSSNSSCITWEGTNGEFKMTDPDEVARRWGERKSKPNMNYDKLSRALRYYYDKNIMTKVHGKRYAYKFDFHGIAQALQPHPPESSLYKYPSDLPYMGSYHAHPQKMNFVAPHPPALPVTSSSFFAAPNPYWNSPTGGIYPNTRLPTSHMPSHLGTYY
Conditions: protein: recombinant; tags: N-terminal GST; dsDNA, one strand shown. In outline: as §1

In a further experiment the target is T5, ELK3 (Homo sapiens, UniProt P41970 1-407).
T5 sequence: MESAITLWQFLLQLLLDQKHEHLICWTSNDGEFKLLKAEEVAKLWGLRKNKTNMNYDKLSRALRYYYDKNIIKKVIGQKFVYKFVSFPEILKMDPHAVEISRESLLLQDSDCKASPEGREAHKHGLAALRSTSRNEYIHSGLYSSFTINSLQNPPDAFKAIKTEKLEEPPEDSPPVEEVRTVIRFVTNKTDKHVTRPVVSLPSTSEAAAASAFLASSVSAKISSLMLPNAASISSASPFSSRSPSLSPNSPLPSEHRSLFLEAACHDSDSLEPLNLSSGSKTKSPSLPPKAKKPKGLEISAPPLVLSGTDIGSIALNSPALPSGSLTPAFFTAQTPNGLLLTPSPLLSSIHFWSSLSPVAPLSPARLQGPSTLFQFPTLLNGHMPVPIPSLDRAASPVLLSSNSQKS
The settings on record: protein: recombinant; tags: N-terminal GST; dsDNA, one strand shown. In outline:
as §1

In the next experiment the target is T6, FEV (Homo sapiens, UniProt Q99581 1-238).
T6 sequence: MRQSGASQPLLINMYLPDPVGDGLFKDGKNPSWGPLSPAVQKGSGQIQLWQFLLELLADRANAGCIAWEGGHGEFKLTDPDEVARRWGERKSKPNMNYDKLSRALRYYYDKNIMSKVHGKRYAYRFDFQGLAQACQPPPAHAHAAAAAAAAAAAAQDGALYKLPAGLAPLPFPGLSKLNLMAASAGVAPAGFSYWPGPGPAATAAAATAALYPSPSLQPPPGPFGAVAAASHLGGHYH
Conditions: protein: recombinant; tags: N-terminal GST; dsDNA, one strand shown. The method in brief: as §1

The target of the next experiment is T7, ETV3L (Homo sapiens, UniProt Q6ZN32 1-361).
T7 sequence: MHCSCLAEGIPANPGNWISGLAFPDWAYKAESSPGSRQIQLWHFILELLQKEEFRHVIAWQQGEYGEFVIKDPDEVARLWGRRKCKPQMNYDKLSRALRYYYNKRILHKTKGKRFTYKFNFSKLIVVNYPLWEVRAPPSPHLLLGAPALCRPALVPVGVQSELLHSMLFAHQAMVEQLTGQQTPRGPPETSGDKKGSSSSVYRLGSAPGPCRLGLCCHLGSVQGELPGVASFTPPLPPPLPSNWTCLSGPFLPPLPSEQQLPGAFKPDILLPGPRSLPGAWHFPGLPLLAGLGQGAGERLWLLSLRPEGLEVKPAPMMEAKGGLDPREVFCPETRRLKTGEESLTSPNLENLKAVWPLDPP
Conditions: protein: recombinant; tags: N-terminal GST; dsDNA, one strand shown. The method in brief:
as §1

The next experiment addresses T8, ETS2 (Homo sapiens, UniProt P15036 1-469).
T8 sequence: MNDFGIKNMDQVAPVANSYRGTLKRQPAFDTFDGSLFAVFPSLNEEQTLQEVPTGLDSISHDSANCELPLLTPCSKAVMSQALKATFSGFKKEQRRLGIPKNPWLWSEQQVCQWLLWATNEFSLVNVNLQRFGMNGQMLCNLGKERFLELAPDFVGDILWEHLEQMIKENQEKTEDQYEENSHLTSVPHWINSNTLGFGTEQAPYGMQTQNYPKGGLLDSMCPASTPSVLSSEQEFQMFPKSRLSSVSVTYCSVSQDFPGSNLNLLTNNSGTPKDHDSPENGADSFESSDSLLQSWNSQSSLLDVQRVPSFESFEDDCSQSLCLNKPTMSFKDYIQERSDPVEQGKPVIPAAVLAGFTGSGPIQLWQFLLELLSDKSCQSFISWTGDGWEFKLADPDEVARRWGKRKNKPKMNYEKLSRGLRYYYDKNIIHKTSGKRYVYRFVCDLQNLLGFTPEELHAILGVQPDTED
The settings on record: protein: recombinant; tags: N-terminal GST; dsDNA, one strand shown. The method in brief: as §1

Another experiment has as its target T9, SPDEF (Homo sapiens, UniProt O95238 1-335).
T9 sequence: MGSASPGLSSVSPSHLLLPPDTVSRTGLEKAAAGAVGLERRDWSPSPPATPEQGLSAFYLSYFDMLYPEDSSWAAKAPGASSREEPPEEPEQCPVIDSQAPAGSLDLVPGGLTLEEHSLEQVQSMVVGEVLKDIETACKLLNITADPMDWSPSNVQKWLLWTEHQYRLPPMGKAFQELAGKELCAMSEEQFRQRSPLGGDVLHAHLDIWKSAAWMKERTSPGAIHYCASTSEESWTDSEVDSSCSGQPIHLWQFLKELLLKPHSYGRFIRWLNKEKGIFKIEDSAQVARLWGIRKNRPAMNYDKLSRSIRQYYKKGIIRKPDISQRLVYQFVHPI
Conditions: protein: recombinant; tags: N-terminal GST; dsDNA, one strand shown. The method in brief: as §1

Another experiment deals with T10, ETV7 (Homo sapiens, UniProt Q9Y603 1-341).
T10 sequence: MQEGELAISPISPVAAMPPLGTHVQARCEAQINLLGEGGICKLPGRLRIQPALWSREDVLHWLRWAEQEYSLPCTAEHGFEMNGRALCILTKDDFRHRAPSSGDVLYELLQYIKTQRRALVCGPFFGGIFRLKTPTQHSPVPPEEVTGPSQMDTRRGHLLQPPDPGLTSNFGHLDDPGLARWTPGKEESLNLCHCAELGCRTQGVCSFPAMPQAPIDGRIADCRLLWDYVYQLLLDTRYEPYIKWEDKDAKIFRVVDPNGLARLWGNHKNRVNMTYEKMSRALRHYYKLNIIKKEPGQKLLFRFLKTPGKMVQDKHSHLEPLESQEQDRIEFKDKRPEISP
Conditions: protein: recombinant; tags: N-terminal GST; dsDNA, one strand shown. In outline:
as §1

The next experiment addresses T11, ETV3 (Homo sapiens, UniProt P41162-2 1-143).
T11 sequence: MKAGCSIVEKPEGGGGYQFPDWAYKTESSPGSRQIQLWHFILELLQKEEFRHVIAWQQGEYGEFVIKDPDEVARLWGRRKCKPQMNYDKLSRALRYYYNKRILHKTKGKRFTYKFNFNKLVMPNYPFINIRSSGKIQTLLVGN
The settings on record: protein: recombinant; tags: N-terminal GST; dsDNA, one strand shown. The method in brief:
as §1

Another experiment addresses ETV6 (Homo sapiens, UniProt P41212 1-452). The settings on record: protein: recombinant; tags: N-terminal GST; dsDNA, one strand shown. In outline:
as §1

A further experiment concerns the target HSF1 (Homo sapiens, UniProt Q00613 1-529). Conditions: protein: recombinant; tags: N-terminal GST; chain copies: 3; dsDNA, one strand shown. In outline: as §1
Another experiment has as its target ELF1 (Homo sapiens, UniProt P32519 1-619). The settings on record: protein: recombinant; tags: N-terminal GST; dsDNA, one strand shown. The method in brief: as §1

Chain of HSF1 (Q00613 whole entry): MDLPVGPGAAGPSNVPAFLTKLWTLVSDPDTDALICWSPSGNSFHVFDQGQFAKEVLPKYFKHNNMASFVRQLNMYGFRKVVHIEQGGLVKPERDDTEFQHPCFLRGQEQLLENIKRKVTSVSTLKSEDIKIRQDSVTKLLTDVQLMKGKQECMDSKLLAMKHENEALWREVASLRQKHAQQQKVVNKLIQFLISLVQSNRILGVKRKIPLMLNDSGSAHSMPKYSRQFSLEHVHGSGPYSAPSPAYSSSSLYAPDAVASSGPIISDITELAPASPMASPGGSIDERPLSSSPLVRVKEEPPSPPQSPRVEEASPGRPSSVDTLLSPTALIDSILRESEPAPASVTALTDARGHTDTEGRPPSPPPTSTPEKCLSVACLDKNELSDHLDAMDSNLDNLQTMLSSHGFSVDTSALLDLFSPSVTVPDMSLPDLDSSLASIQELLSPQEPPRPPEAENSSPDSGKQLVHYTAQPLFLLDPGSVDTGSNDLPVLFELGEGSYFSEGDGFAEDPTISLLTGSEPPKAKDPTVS
Chain of ELF1 (P32519 whole entry): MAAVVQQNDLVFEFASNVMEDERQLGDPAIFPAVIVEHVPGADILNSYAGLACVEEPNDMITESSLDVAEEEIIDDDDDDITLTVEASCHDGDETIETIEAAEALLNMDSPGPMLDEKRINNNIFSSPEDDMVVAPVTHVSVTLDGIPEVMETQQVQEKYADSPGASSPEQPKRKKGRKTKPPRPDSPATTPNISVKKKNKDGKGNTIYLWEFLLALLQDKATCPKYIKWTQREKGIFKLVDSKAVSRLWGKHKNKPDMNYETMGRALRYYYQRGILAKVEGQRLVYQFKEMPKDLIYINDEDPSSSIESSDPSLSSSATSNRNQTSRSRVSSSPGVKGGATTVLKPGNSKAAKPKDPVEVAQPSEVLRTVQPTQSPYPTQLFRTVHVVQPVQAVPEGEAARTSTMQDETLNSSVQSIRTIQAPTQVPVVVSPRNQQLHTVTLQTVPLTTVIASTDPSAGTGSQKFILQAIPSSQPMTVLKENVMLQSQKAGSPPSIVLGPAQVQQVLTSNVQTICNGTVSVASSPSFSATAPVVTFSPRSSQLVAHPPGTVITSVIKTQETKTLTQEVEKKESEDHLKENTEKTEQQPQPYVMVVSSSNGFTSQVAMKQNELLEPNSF
Chain of ETV6 (P41212 whole entry): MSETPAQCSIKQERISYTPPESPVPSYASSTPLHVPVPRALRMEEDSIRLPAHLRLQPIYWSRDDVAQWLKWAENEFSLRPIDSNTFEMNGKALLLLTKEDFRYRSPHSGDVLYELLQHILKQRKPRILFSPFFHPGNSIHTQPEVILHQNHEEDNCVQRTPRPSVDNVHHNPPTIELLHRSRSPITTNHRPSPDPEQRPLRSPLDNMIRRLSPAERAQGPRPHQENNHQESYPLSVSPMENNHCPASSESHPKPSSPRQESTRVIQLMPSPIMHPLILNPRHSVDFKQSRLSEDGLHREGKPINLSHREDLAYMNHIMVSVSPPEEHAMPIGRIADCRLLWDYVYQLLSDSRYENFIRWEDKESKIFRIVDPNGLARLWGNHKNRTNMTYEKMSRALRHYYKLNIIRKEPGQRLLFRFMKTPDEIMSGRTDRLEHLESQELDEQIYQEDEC

On to CCGGTG, for which the binding signal is 1.04 fold enrichment (6-mer frequency, TF over GST control) with FLI1; 1.09 fold enrichment (6-mer frequency, TF over GST control) with ELK1; 1.08 fold enrichment (6-mer frequency, TF over GST control) with GABPA; 1.19 fold enrichment (6-mer frequency, TF over GST control) in the experiment with ERG; 1.08 fold enrichment (6-mer frequency, TF over GST control) with ELK3; 1.35 fold enrichment (6-mer frequency, TF over GST control) with FEV. Also, the binding signal in the experiment with ETV3L is 1.01 fold enrichment (6-mer frequency, TF over GST control); with ETS2, 1.02 fold enrichment (6-mer frequency, TF over GST control); in the experiment with SPDEF it was 1.13 fold enrichment (6-mer frequency, TF over GST control); in the experiment with ETV7, 1.04 fold enrichment (6-mer frequency, TF over GST control); with ETV3, 1.08 fold enrichment (6-mer frequency, TF over GST control); with ETV6, 1.02 fold enrichment (6-mer frequency, TF over GST control).
Regarding GCCAGA, the binding signal with HSF1 was 1.02 fold enrichment (6-mer frequency, TF over GST control).
Consider TGTTGG, for which the binding signal in the experiment with FLI1 was 1.01 fold enrichment (6-mer frequency, TF over GST control); with SPDEF, 1 fold enrichment (6-mer frequency, TF over GST control).
Turning to TCCGAG, the binding signal in the experiment with HSF1 was 1.03 fold enrichment (6-mer frequency, TF over GST control).
On to GTCCAA, for which the binding signal is 1.03 fold enrichment (6-mer frequency, TF over GST control) in the experiment with FLI1; 1.03 fold enrichment (6-mer frequency, TF over GST control) with ELF1; 1.01 fold enrichment (6-mer frequency, TF over GST control) in the experiment with ETV7; 1.04 fold enrichment (6-mer frequency, TF over GST control) with ETV3.

Values taken from article PMC7862700, “An all-to-all approach to the identification of sequence-specific readers for epigenetic DNA modifications on cytosine”.
